Laboratory results: PubChem BioAssay AID1159580 (chemical genetic matrix, 2015)
The campaign covered roughly 5,500 compounds. About 2,000 (36%) were called active. Roughly 18% stayed inconclusive and do not appear here. Cut-off read from the data, not from the text of the source: active = normalized growth mostly below about 0.91 (no sharp cut-off); inconclusive = no clear call, values can overlap the other calls; inactive = mostly above about 0.92. This is one part of the list.

Assay: chemical genetic growth profiling, strain panel (AID 1159580);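 note: tested at 20 µM; growth read once vehicle control cultures reached saturation at 30 °C; 1 = growth at the plate median or of vehicle wells; lower values mean less growth of the strain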
Settings: S. cerevisiae deletion strains, growth OD

Measured: normalized growth

C=C1CCC(=O)C(C)CCC2C1CC2(C)C (stereo unspecified)
inactive: locus YAL013W, strain DEP1, hits give low values 1.01 | locus YBR021W, strain FUR4, hits give low values 1 | locus YBR229C, strain ROT2, hits give low values 1.02 | locus YCL029C, strain bik1, hits give low values 0.993 | locus YDL035C, strain GPR1, hits give low values 1 | locus YDL074C, strain BRE1, hits give low values 1 | locus YDL101C, strain DUN1, hits give low values 1.03 | locus YDL134C, strain PPH21, hits give low values 1.03 | locus YDL185W, strain tfp1, hits give low values 1 | locus YDL192W, strain arf1, hits give low values 0.972 | locus YDR101C, strain arx1, hits give low values 0.987 | locus YDR150W, strain NUM1, hits give low values 1.02 | locus YDR162C, strain NBP2, hits give low values 1.06 | locus YDR318W, strain mcm21, hits give low values 0.998 | locus YDR388W, hits give low values 0.997 | locus YDR502C, strain sam2, hits give low values 1 | locus YEL061C, strain CIN8, hits give low values 1.01 | locus YER110C, hits give low values 0.99 | locus YER155C, strain BEM2, hits give low values 1.02 | locus YER167W, strain BCK2, hits give low values 1.01 | locus YGL078C, strain dbp3, hits give low values 0.995 | locus YGL086W, strain mad1, hits give low values 0.986 | locus YGL248W, strain PDE1, hits give low values 1.03 | locus YGR135W, strain pre9, hits give low values 1.01 | locus YGR252W, strain gcn5, hits give low values 1 | locus YHR030C, strain SLT2, hits give low values 1.02 | locus YHR079C, strain IRE1 (second series), hits give low values 0.984 | locus YHR094C, strain hxt1, hits give low values 0.996 | locus YHR129C, strain ARP1, hits give low values 1.02 | locus YHR200W, strain rpn10, hits give low values 0.995 | locus YIL066C, strain RNR3, hits give low values 1.02 | locus YIL073C, strain SPO22, hits give low values 0.971 | locus YIL125W, strain kgd1, hits give low values 0.987 | locus YIR030C, strain dcg1, hits give low values 0.998 | locus YJL095W, strain BCK1, hits give low values 1.02 | locus YJL134W, strain LCB3, hits give low values 1.02 | locus YJL168C, strain set2, hits give low values 1.01 | locus YJL187C, strain SWE1 (second series), hits give low values 1.03 | locus YJR043C, strain POL32, hits give low values 1.03 | locus YKL009W, strain mrt4, hits give low values 0.976 | locus YKL068W, hits give low values 1.01 | locus YKL085W, strain MDH1 (second series), hits give low values 0.99 | locus YKL085W, strain MDH1, hits give low values 0.99 | locus YLR039C, strain RIC1, hits give low values 1.01 | locus YLR058C, strain SHM2, hits give low values 1.02 | locus YLR102C, strain apc9, hits give low values 0.994 | locus YLR262C, strain YPT6, hits give low values 1.03 | locus YLR268W, strain sec22, hits give low values 0.985 | locus YLR330W, strain CHS5, hits give low values 1.02 | locus YLR342W, strain FKS1 (second series), hits give low values 1.01 | locus YLR371W, strain rom2, hits give low values 0.994 | locus YLR418C, strain cdc73, hits give low values 1.01 | locus YML016C, strain PPZ1, hits give low values 1.02 | locus YML032C, strain rad52, hits give low values 0.997 | locus YML124C, strain tub3, hits give low values 0.995 | locus YMR078C, strain ctf18, hits give low values 1 | locus YMR223W, strain ubp8, hits give low values 1.01 | locus YMR263W, strain SAP30, hits give low values 1.03 | locus YMR307W, strain GAS1, hits give low values 1.08 | locus YNL067W, strain RPL9B, hits give low values 1.02 | locus YNL233W, strain BNI4, hits give low values 1.03 | locus YNL250W, strain rad50, hits give low values 1.01 | locus YNL271C, strain bni1, hits give low values 0.999 | locus YNL298W, strain CLA4, hits give low values 1.03 | locus YNL307C, strain MCK1, hits give low values 0.995 | locus YNR052C, strain pop2, hits give low values 0.989 | locus YOL006C, strain TOP1, hits give low values 1.03 | locus YOL012C, strain htz1 0.879 | locus YOL147C, strain pex11, hits give low values 0.987 | locus YOR061W, strain CKA2, hits give low values 1.02 | locus YOR069W, strain VPS5, hits give low values 1.02 | locus YOR136W, strain idh2, hits give low values 0.991 | locus YOR144C, strain elg1, hits give low values 0.987 | locus YOR184W, strain ser1, hits give low values 0.977 | locus YOR316C, strain cot1, hits give low values 0.998 | locus YPR119W, strain clb2, hits give low values 0.983 | locus YPR141C, strain kar3, hits give low values 0.994 | locus YPR163C, strain tif3, hits give low values 0.997 | locus YPR167C, strain met16, hits give low values 0.99 | strain wtn01, hits give low values 0.966
active: locus YKR001C, strain vps1, hits give low values 0.864
